Test results published in PubChem BioAssay (NCATS).
Results filed as inconclusive are left out. Values without a mark were called inactive. Active and inactive are the calls of the source. The call rests on the fitted dose curve; in most records, active means well fitted cell-killing curve with a large enough effect; inconclusive means small, poorly fitted or top-dose-only effect, or effect the other way; inactive means no such curve, though single readings can be large or run the other way.

Test: qHTS of pediatric cancer cell lines to identify multiple opportunities for drug repurposing: Confirmatory screen for NB-EBc1 cells (AID 1347115);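 further: cells exposed to compound for 48 h before the viability read; nearly all actives have a fitted effect of over 45% in size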
Details: NB-EBc1 neuroblastoma cells, viability (cytotoxicity); series mostly up to 45.9 µM; activity change, negative = cytotoxic: at the top concentration
Description: Drug repurposing or repositioning has been offered as a strategy for drug development in oncology programs. This approach has special potential for childhood cancers and other rare or orphan diseases, where the expected return on new drug development has been a disincentive to pharmaceuticals.
In this project we exploit the poly-pharmacology of drugs to discover new indications via phenotypic screening of a panel of 19 well-characterized cell lines derived from solid tumors seen in children and adolescents. The goal is to identify approved drugs with previously unrecognized anticancer properties that has the potential to reveal new mechanisms and biological processes involved in carcinogenesis or drug resistance. We employed a titration-based paradigm (quantitative high-throughput screening or qHTS), where all compounds were tested at multiple concentrations for their effect on cell viability. Concentration-response curves (CRCs) were derived directly from the primary screen, and both potency and efficacy values were used to identify compounds with robust bioactivity profiles. We screened the NIH Chemical Genomics Center (NCGC) Pharmaceutical Collection (NPC) and Mechanism Interrogation Plate (MIPE) small molecule collections of approved and investigational compounds against these cell lines; and measured metabolically active cells after 48 hours of compound treatment as a proxy for cell viability.
Assay Submitter: Nathalia J. Martinez, National Center for Advancing Translational Sciences, National Institutes of Health, Rockville, MD, USA; email: natalia.martinez@nih.gov
[1] Shen, M et al. Quantitative high-throughput phenotypic screening of pediatric cancer cell lines identifies multiple opportunities for drug repurposing. Oncotarget 2017 Dec 19;9(4):4758-4772. PMID 29435139.
The cells were obtained from University of North Carolina (UNC), Pediatric Preclinical Testing Program (PPT), and Coriell Institute (CI).
qHTS cell viability assay:
Cells were assayed in growth media at a density of 500-1,000 cells/well. Five microliters of cells were dispensed into 1,536-well, white, solid-bottom, TC-treated plates (Greiner Bio One) using a multidrop dispenser and incubated at 37 degrees C, 5% CO2, under a humidified atmosphere for 5 hours. Twenty-three nanoliters of compounds and controls (neutral control DMSO or positive control bortezomib at final concentration of 2.3 µM) were subsequently transferred by Kalypsys pintool. For primary screens, the MIPE collection was tested at 11-point dilutions (final concentrations range from 0.78 nM to 46 µM) and the NPC collection at 8-point dilutions (final concentrations range from 0.59 nM to 46 µM). Compounds tested in follow-up screens were assayed at 11-point dilutions. Cells were incubated for 48 hours, followed by addition of 3 µL of CellTiter-Glo (Promega). After a 15 min incubation at room temperature, samples were analyzed for luminescence intensity using a ViewLux High-throughput CCD imager equipped with clear filters.
On the % scale 0 is the no-effect control and ±100 the full control effect; potency means the concentration at half of the fitted maximal effect.

Structure (SMILES) | activity change, negative = cytotoxic [%] | Potency
O=C(NCC1CN(c2ccc(N3CCOCC3=O)cc2)C(=O)O1)c1ccc(Cl)s1 (configuration not stated) | -27.1 | 
CC(C)C[C@H](NC(=O)[C@H](CCc1ccccc1)NC(=O)CN1CCOCC1)C(=O)N[C@@H](Cc1ccccc1)C(=O)N[C@@H](CC(C)C)C(=O)[C@@]1(C)CO1 |  | 0.329 µM (active)
CN(C)c1ccc(C(=C2C=CC(=[N+](C)C)C=C2)c2ccc(N(C)C)cc2)cc1 |  | 1.85 µM (active)
CC(C)(C#N)c1cc(Cn2cncn2)cc(C(C)(C)C#N)c1 | 4.93 | 
CC1CC2C3CCC4=CC(=O)C=C[C@]4(C)[C@@]3(F)[C@@H](O)C[C@]2(C)[C@@]1(O)C(=O)CO (some centres not stated) | -8.49 | 
Cn1nnc2c(C(N)=O)ncn2c1=O | 2.28 | 
CC(C(=O)O)c1ccc2c(c1)CC(=O)c1ccccc1S2 (configuration not stated) | 0.945 | 
COc1nc(N)nc2c1ncn2[C@@H]1O[C@H](CO)[C@@H](O)[C@@H]1O | -0.293 | 
CC(C)(C)C(=O)OCOP(=O)(COCCn1cnc2c(N)ncnc21)OCOC(=O)C(C)(C)C |  | 8.27 µM (active)
CCOC(=O)[C@H](CCc1ccccc1)N[C@H]1CS[C@H](c2cccs2)CN(CC(=O)O)C1=O | -8.24 | 
CS(=O)(=O)c1ccc([C@@H](O)[C@@H](CO)NC(=O)C(Cl)Cl)cc1 | -6.59 | 
COc1cc2nc(N3CCCN(C)CC3)nc(NC3CCN(Cc4ccccc4)CC3)c2cc1OC | 3.34 | 
CCCCOc1ccc(CC(=O)NO)cc1 | -8.74 | 
CNCC[C@H](Oc1cccc2ccccc12)c1cccs1 | -20.8 | 
Nc1[nH]c(=O)ncc1F | -3.2 | 
COc1ccc(C(=O)CC(=O)c2ccc(C(C)(C)C)cc2)cc1 | 8.76 | 

Structure (SMILES) | activity change, negative = cytotoxic [%] | Potency
CNS(=O)(=O)CCc1ccc2[nH]cc(C3CCN(C)CC3)c2c1 | -8.91 | 
Oc1c(Cl)cc(Cl)c2cccnc12 |  | 18.5 µM (active)
CO[C@@]12[C@H](COC(N)=O)C3=C(C(=O)C(C)=C(N)C3=O)N1C[C@@H]1N[C@@H]12 |  | 1.31 µM (active)
Cc1cccc(N(C)C(=S)Oc2ccc3ccccc3c2)c1 |  | 18.5 µM (active)
O=NN(CCCl)C(=O)NC1CCCCC1 | 3.02 | 
CCOC(=O)c1ccc(C#Cc2ccc3c(c2)C(C)(C)CCS3)nc1 | -1.63 | 
CC(C)NCC(O)c1ccc(NS(C)(=O)=O)cc1 (configuration not stated) | 6.5 | 
CNC(=O)c1cc(Oc2ccc(NC(=O)Nc3ccc(Cl)c(C(F)(F)F)c3)cc2)ccn1 |  | 18.5 µM (active)
Nc1nc(=S)c2[nH]cnc2[nH]1 |  | 2.61 µM (active)
COc1cc2c(Nc3ccc(Br)cc3F)ncnc2cc1OCC1CCN(C)CC1 | 9.87 | 
CCC(=O)O[C@]1(C(=O)CCl)[C@@H](C)C[C@H]2[C@@H]3CCC4=CC(=O)C=C[C@]4(C)[C@@]3(F)[C@@H](O)C[C@@]21C | -1.73 | 
NC(=O)c1cccnc1 |  | 10.4 µM (active)
CNNCc1ccc(C(=O)NC(C)C)cc1 | 1.78 | 
CN1CCCC(n2nc(Cc3ccc(Cl)cc3)c3ccccc3c2=O)CC1 (configuration not stated) | -21.8 | 
C[C@@H](CN1CC(=O)NC(=O)C1)N1CC(=O)NC(=O)C1 | -2.42 | 
CCc1c2c(nc3ccc(OC(=O)N4CCC(N5CCCCC5)CC4)cc13)-c1cc3c(c(=O)n1C2)COC(=O)[C@]3(O)CC |  | 0.737 µM (active)
